# Results: PubChem BioAssay AID1566 (Sanford-Burnham Center for Chemical Genomics, 2009)
# Out of some 290,000 compounds screened, about 1,800 (0.62%) were called active. The sample as a whole holds a higher share of actives than the screen did. Values without a mark were called inactive. Cut-off read from the data, not from the text of the source: active = inhibition above about 50%; inactive = the rest.
# Assay: NOD2 signaling inhibitors, cell-based, luminescence, uHTS, HEK293 (AID 1566)
# Conditions: HEK293 NOD2/NF-kB luciferase reporter, at 4 µM, active compounds read high
row,Compound,inhibition
1,Cc1nn(-c2ccc(NC(=O)c3ccncc3)cc2)c(C)c1Cl,50% (active)
2,CCOC(=O)CNC(=O)c1cc(-c2ccc3c(c2)OCCO3)oc1C,-25%
3,CC1Sc2ccc(S(=O)(=O)N3CCC(C(=O)Nc4cccc(Cl)c4)CC3)cc2NC1=O (stereo unspecified),14.4%
4,Cc1cc(C(=O)COC(=O)C2CC2)c(C)n1-c1ccc(F)cc1,60.3% (active)
5,Cc1ccc(C23CC4CC(CC(NC(=O)NC(C)(C)CO)(C4)C2)C3)cc1,-8.2%
6,CCOC(=O)Cc1ccc(NC(=O)c2ccccc2Br)cc1,-12.2%
7,COc1ccc(-n2ncc3c(NC(C)C)ncnc32)cc1,13.8%
8,Cc1cc(CN(C)C(=O)c2cc(COc3ccc4ncccc4c3)on2)on1,28.5%
9,Cc1cnc(C(=O)Nc2ccc(N3CCOCC3)cc2)cn1,-3.6%
10,CC(CCc1ccco1)N(C)S(=O)(=O)c1csc(C(N)=O)c1 (stereo unspecified),15%
11,COc1ccccc1N1CCN(C(=O)CCNS(=O)(=O)c2cc(Br)cnc2N)CC1,21%
12,COc1ccccc1/C=C1\SC(=S)N(CCC(=O)N2CCCCC2CCO)C1=O (stereo unspecified),5.9%
13,O=C(O)c1cccc(CN2C(=O)S/C(=C/c3ccccc3[N+](=O)[O-])C2=O)c1,19.8%
14,COc1ccc(-c2nc3c(c(SCC(=O)N4CCOCC4)n2)Cc2c(CO)cnc(C)c2O3)cc1,32%
15,COc1ccc(N2C(N)=NC(N)=NC2(C)C)cc1,-2.7%
16,COCc1cc(C)nc(Nc2ccccc2OC)c1C#N,3%
17,Cn1c(=O)c(C(=O)Nc2cnccn2)c(O)c2ccccc21,-39.4%
18,O=C(NC1CCCC1)C(NS(=O)(=O)c1cccc2nsnc12)c1ccccc1 (stereo unspecified),15.9%
19,COc1cccc(Oc2c(C)oc3c(CN4CCCCC4)c(O)ccc3c2=O)c1,18.7%
20,CCCCCCCCNc1ncnc2ccccc12,55.7% (active)
21,C=CCSc1nc2sc(C)c(C)c2c(=O)[nH]1,7.9%
22,O=[N+]([O-])c1cccc2ccc(/C=C/c3cccc(Br)c3)nc12,-19%
23,C=C1CCC[C@]2(C)C[C@H]3OC(=O)C(CNC(C)(CO)CO)[C@H]3CC12 (stereo partly specified),3.4%
24,N#Cc1c(-c2ccccc2)cc(-c2ccccc2)nc1SCc1nnc(-c2ccccc2)o1,15.7%
25,CCC(=O)c1ccc(O)c(CC=C(C)C)c1,54.6% (active)
26,COc1cccc(/C=N/Nc2ccc([N+](=O)[O-])cc2)c1O,-64%
